Compounds with a hit are over-represented: about 4.6% of the library has one in this group of screens.
NLRP3 yeast inh: NALP3 inflammasome inhibitors in reconstituted yeast, primary screen, luminescence, uHTS; Yeast reconstituted NLRP3/ASC/caspase-1, beta-gal luminescence, 24 h; inhibition, % at 10 µM; 0.39% of 330,000 active; AID 2825, 2010;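 active = inhibition of 50% or more; inactive = inhibition below 50%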;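 note: plate controls were induced DMSO wells for no effect and uninduced yeast grown without galactose for full effect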
tim23-1 inh: growth inhibitors of tim23-1 mutant yeast, primary screen, luminescence, uHTS; 1.3% of 330,000 active; AID 463212, 2010; inhibition, % at 20 µM; S. cerevisiae tim23-1 growth, BacTiter-Glo luminescence, 24 h;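 active = growth inhibition of the mutant yeast at or above 50%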;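 note: temperature-sensitive mutant grown at 25 °C; plate controls were DMSO-treated mutant yeast for no effect and medium wells lacking yeast for full effect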
tim10-1 inh: growth inhibitors of tim10-1 mutant yeast, primary screen, luminescence, uHTS; S. cerevisiae tim10-1 ts strain growth, BacTiter-Glo, 24 h; inhibition, % at 20 µM; 2.2% of 330,000 active;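 active = inhibition of at least 40%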;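 note: mutant grown at 25 °C; 0% = DMSO wells with yeast and 100% = wells holding no yeast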
SKKanGAS inh: S. pyogenes SKKanGAS growth inhibitors in kanamycin, primary screen, streptokinase expression inhibitor project, SKKanGAS strain, BacTiter-Glo luminescence; 6 h; inhibition, % at 7.5 µM; 1.3% of 300,000 active; AID 1662, 2009;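 active = mean replicate score, as percent of positive control median, at least 50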;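 note: strain carries kanamycin resistance gene driven by streptokinase promoter and grows in 40 µg/ml kanamycin; loss of luminescence reflects streptokinase promoter inhibition or plain growth inhibition; 0% = median of DMSO wells and 100% = positive control at its reference dose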
TIM10 inh: growth inhibitors of isogenic TIM10 control yeast, primary screen, counter-screen for tim10-1 yeast inhibitor project, luminescence, uHTS; S. cerevisiae TIM10 strain growth, BacTiter-Glo luminescence, 24 h; inhibition, % at 10 µM; 1.4% of 330,000 active;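 active = inhibition of 40% or more at the single tested concentration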;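 note: wild-type TIM10 isogenic control strain grown at permissive 25 °C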
tim10 confirm: growth inhibitors of wild-type TIM10 yeast, confirmation, counter-screen for tim10-1 synthetic lethality project, single concentration, luminescence, S. cerevisiae. 63% of 4,600 active. shares compounds with TIM10 inh. S. cerevisiae tim10 strain growth, BacTiter-Glo luminescence, 24 h. inhibition, % at 10 µM;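 active = inhibition of yeast growth at or above a set limit in either of two replicates at 10 µM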;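 note: this counterscreen used the strain with wild-type TIM10; 0% = yeast with DMSO and 100% = medium wells lacking yeast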
Active calls of the source: *; · = not tested or not shown.

SMILES	NLRP3 yeast inh	tim23-1 inh	tim10-1 inh	SKKanGAS inh	TIM10 inh	tim10 confirm
CCN(CC1CCCO1)C(=O)c1cc(COc2ccccc2SC)on1 (centres undefined)	10	30	12	-8	-5	·
Cc1cc(Nc2ccc3c(c2)OCCO3)c2cc(Cl)ccc2n1	17	17	25	-14	11	·
CC[C@@]12C(=O)N(c3cccc(F)c3)C(=O)N1[C@H](c1ccc(Cl)cc1)[C@@H]1C(=O)N(C3CCCCC3)C(=O)[C@@H]12	-5	21	12	7	12	·
C=CCn1c(C(C)NC(=O)COC)nc2ccccc21 (centres undefined)	11	3	-3	-4	97*	-19
O=C(O)CCN1C(=O)/C(=C\c2ccncc2)SC1=S	14	8	6	-2	9	·
COc1cccc(C(=O)NC(=S)Nc2ccccc2N2CCCCC2)c1	18	29	28	65*	41*	26
O=C(Nc1ccc2ccccc2c1)C(c1ccccc1)C1CCCC1 (centres undefined)	17	7	20	2	44*	24
NC(=O)C1Cc2ccccc2CN1S(=O)(=O)c1cccs1 (centres undefined)	3	9	15	·	9	·
CCN(CC)Cc1ccccc1CNC(=O)c1cccc(S(=O)(=O)Nc2ccc3c(c2)OCO3)c1	9	5	0	·	10	·
CCC1=NN(C(=O)c2ccccc2Br)C(O)(c2ccc(Br)cc2)C1 (centres undefined)	24	43	5	5	22	·
O=S(=O)(Nc1cccc2c1ccc1cccn12)c1cccs1	2	28	31	34	45*	2
Cc1cccc2nc(-c3ccccc3)nc(N3CCC(O)(c4ccc(Cl)cc4)CC3)c12	27	36	36	29	43*	55*
C=CCNC(=S)N/N=C/c1ccc(-c2cc(Cl)ccc2Cl)o1	8	-23	6	-9	-6	·
COc1cccc(CN(C)C(=S)Nc2ccc(C)c(C)c2)c1	9	9	30	3	46*	3
O=C(COc1ccc2c(c1)CCC2)N1CCc2ccccc21	40	15	21	1	45*	37*
Cc1ccc2cc3cc(C(=O)N4CCCCC4C)oc3nc2c1 (centres undefined)	18	40	32	-1	50*	-30
COc1ccc(Cl)cc1NC(=O)CN1CCC(NC(=O)C2CC2)CC1	-7	11	7	16	-13	·
Cc1cc(/C=C\c2ccccc2)nc2ccccc12	22	21	5	-11	53*	62*
N/C(=N\OC(=O)c1cccc(Cl)c1)c1cccnc1	-13	39	16	0	21	·
O=C(CSCc1ccc(F)cc1)N1CCN(c2ccccc2)CC1	20	21	30	-4	2	·
C=CCN(CC=C)C(=S)NC(=O)/C=C/c1ccc(OC)cc1	18	45	20	-4	44*	11
Nc1nc2nc(-c3ccccc3)cc(C(F)(F)F)c2s1	-17	47	5	-14	47*	40*
Cc1cccc(-n2c(-c3ccco3)n[nH]c2=S)c1	1	18	16	23	3	·
O=C(CNS(=O)(=O)c1ccc(Br)s1)NCC1COc2ccccc2O1 (centres undefined)	19	-19	33	2	61*	49*
O=C(NC1CCCC1)C(c1ccc(F)cc1)N(Cc1ccc(Cl)cc1)C(=O)CCl (centres undefined)	-3	46	32	-2	42*	43*
Cc1ccccc1CN1CCCC(C(=O)Nc2ccccc2Oc2cccnc2)C1 (centres undefined)	5	15	2	-2	10	·
O=C(N/N=C/C(Cl)=C/c1ccccc1)c1ccncc1	10	2	-14	-6	9	·

Assay outcomes from PubChem BioAssay.
